Measured values as given in PubChem BioAssay (EPA / NIEHS).
Results filed as inconclusive are left out. Active and inactive are the calls of the source. Rule for the calls: active = hit-call score of the fitted dose curve at least 0.9, where 1 is the maximum; inconclusive = response in the unintended direction; inactive = score below 0.9.

Key:
[1] = biological target: human Vasopressin 1A Receptor (V1A), AVPR1A (gene 552) (UniProt P37288); test: NVS_GPCR_hV1A: NovaScreen (NVS) G Protein-Coupled Receptor Assay for human Vasopressin 1A Receptor (V1A) (AID 2283284)
Procedure, shortened: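 Cell-free radioligand displacement on human platelet preparations, 1.5 h incubation, filter-based scintillation counting. Chemicals first tested in duplicate at 25 uM; actives then run in concentration-response up to 50 uM, loss of signal fitted against DMSO.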

[2] = biological target: rat Adrenergic Receptor, Beta (Adrb), Non-selective Binding, Adrb1 (gene 24925) (UniProt P18090); test: NVS_GPCR_rAdrb_NonSelective: NovaScreen (NVS) G Protein-Coupled Receptor Assay for rat Adrenergic Receptor, Beta (Adrb), Non-selective Binding (AID 2283298)
Procedure, shortened: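 Non-selective beta-adrenergic radioligand binding in rat cortical membranes, 1 h incubation, filter-based scintillation read-out. Primary screen 25 uM in duplicate; hits retested in concentration-response up to 50 uM, DMSO baseline.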

[3] = biological target: human Purinergic Receptor P2Y, P2RY1 (gene 5028) (UniProt P47900); test: NVS_GPCR_hPY2: NovaScreen (NVS) G Protein-Coupled Receptor Assay for human Purinergic Receptor P2Y (AID 2283281)
Procedure, shortened: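 Cell-free radioligand binding using U937-derived protein, 1 h after dosing, filter-based scintillation counting. Screened in duplicate at 25 uM; actives rerun as concentration-response up to 50 uM; loss of signal versus DMSO.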

[4] = biological target: human Opioid Receptor Delta 1 (Opiate D1), OPRD1 (gene 4985) (UniProt P41143); test: NVS_GPCR_hOpiate_D1: NovaScreen (NVS) G Protein-Coupled Receptor Assay for human Opioid Receptor Delta 1 (Opiate D1) (AID 2283280)
Procedure, shortened: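 Radioligand displacement on membranes from CHO cells expressing the receptor, read by filter scintillation counting 1 h after dosing. Duplicate single-point screen at 25 uM, then concentration series for actives; loss of signal versus DMSO.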

[5] = biological target: human Thromboxane A2 Receptor (TXA2), TBXA2R (gene 6915) (UniProt P21731); test: NVS_GPCR_hTXA2: NovaScreen (NVS) G Protein-Coupled Receptor Assay for human Thromboxane A2 Receptor (TXA2) (AID 2283282);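 note: actives reduce bound radioligand signal relative to DMSO baseline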
Procedure, shortened: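 Human platelet membranes tested for radioligand displacement by filtration and scintillation counting 1 h post-dose. Screened in duplicate at 25 uM; activity fitted as signal loss relative to DMSO.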

[6] = biological target: mouse Cholecystokinin, CCK1 Receptor (CCKA), Cckar (gene 12425) (UniProt O08786); test: NVS_GPCR_mCCKAPeripheral: NovaScreen (NVS) G Protein-Coupled Receptor Assay for mouse Cholecystokinin, CCK1 Receptor (CCKA) (AID 2283285)
Procedure, shortened: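 Radioligand competitive displacement on mouse pancreatic membranes, 2 h incubation; filter-based scintillation counting, loss of signal versus DMSO. Single-concentration screen at 25 uM in duplicate, actives retested in concentration-response up to 50 uM.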

[7] = system: 5-hydroxytryptamine receptor 2C (pig); test: NVS_GPCR_p5HT2C: NovaScreen (NVS) G Protein-Coupled Receptor Assay for pig Serotonin, 5-Hydroxytryptamine Receptor 2C (5HT2C) (AID 2283288)
Procedure, shortened: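 Pig choroid plexus membranes; radioligand competitive binding, filter-based scintillation counting, read 1 h after dosing. Primary screen in duplicate at 25 uM; actives then run as concentration series; loss of signal versus DMSO baseline.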

[8] = biological target: human Opioid Receptor Mu (Opiate Mu), OPRM1 (gene 4988) (UniProt P35372); test: NVS_GPCR_hOpiate_mu: NovaScreen (NVS) G Protein-Coupled Receptor Assay for human Opioid Receptor Mu (Opiate Mu) (AID 2283290);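 note: hits lower bound tracer signal versus DMSO meaning displacement of the ligand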
Procedure, shortened: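 Primary screen in duplicate at 25 uM, with actives followed in concentration series. CHO-derived receptor membranes, cell-free; bound radioligand read by scintillation counting after filtration at 2.5 h, decrease scored against DMSO.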

[9] = biological target: rat Gamma-Aminobutyric Acid Type B Receptor (GABBR), Gabbr1 (gene 81657) (UniProt Q9Z0U4); test: NVS_GPCR_rGABBR: NovaScreen (NVS) G Protein-Coupled Receptor Assay for rat Gamma-Aminobutyric Acid Type B Receptor (GABBR) (AID 2283301)
Procedure, shortened: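 Radioligand displacement on rat cortical membranes, 1 h, filter-based scintillation counting. Primary screen at 25 uM in duplicate; compounds passing threshold re-tested in concentration-response up to 50 uM; loss of binding fitted against DMSO.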

[10] = biological target: rat Adrenergic, Alpha 1, Non-selective Receptor (Adra1), Adra1a (gene 29412) (UniProt P43140); test: NVS_GPCR_rAdra1_NonSelective: NovaScreen (NVS) G Protein-Coupled Receptor Assay for rat Adrenergic, Alpha 1, Non-selective Receptor (Adra1) (AID 2283289)
Procedure, shortened: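 Rat forebrain membranes; radioligand displacement read by filter-based scintillation counting 1 h after dosing. Primary screen in duplicate at 25 uM; hits (e.g. ≥30% inhibition) rerun as concentration–response to 50 uM max. Fitted versus DMSO.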

[11] = biological target: guinea pig Serotonin, 5-Hydroxytryptamine Receptor 4 (5HT4), HTR4 (gene 100135548) (UniProt O70528); test: NVS_GPCR_g5HT4: NovaScreen (NVS) G Protein-Coupled Receptor Assay for guinea pig Serotonin, 5-Hydroxytryptamine Receptor 4 (5HT4) (AID 2283294)
Procedure, shortened: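 Guinea pig striatal membranes; radioligand competitive displacement, filtration and scintillation counting after 1 h. Primary screen in duplicate at 25 uM; actives then tested in concentration series; loss of binding signal fitted relative to DMSO.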

[12] = biological target: rat Serotonin, 5-Hydroxytryptamine Receptor (5HT), Non-Selective Binding, Htr1a (gene 24473) (UniProt P19327); test: NVS_GPCR_r5HT_NonSelective: NovaScreen (NVS) G Protein-Coupled Receptor Assay for rat Serotonin, 5-Hydroxytryptamine Receptor (5HT), Non-Selective Binding (AID 2283295)
Procedure, shortened: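 Radioligand displacement on rat cortical membranes, 1 h incubation, filter-based scintillation counting. Primary duplicates at 25 uM, actives retested in concentration series; loss of signal fitted against DMSO as baseline.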

[13] = biological target: rat Adrenergic, Alpha 1A Receptor (Adra1A), Adra1a (gene 29412) (UniProt P43140); test: NVS_GPCR_rAdra1A: NovaScreen (NVS) G Protein-Coupled Receptor Assay for rat Adrenergic, Alpha 1A Receptor (Adra1A) (AID 2283296)
Procedure, shortened: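 Rat cortical membranes pretreated with chlorethyl clonidine; competitive radioligand displacement, 1 h. Filter-based scintillation counting. Primary screen in duplicate at 25 uM, actives followed in concentration series.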

[14] = system: rat Adrenergic, Alpha 1B Receptor (Adra1B), gene 24173; test: NVS_GPCR_rAdra1B: NovaScreen (NVS) G Protein-Coupled Receptor Assay for rat Adrenergic, Alpha 1B Receptor (Adra1B) (AID 2283297)
Procedure, shortened: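 Rat liver membranes, radioligand displacement with filter-based scintillation detection, 1 h incubation. Primary screen in duplicate at 25 uM; actives retested in concentration series; activity relative to DMSO.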

[15] = biological target: rat Adrenergic Receptor, Alpha 2 (Adra2), Non-selective Binding, Adra2a (gene 25083) (UniProt P22909); test: NVS_GPCR_rAdra2_NonSelective: NovaScreen (NVS) G Protein-Coupled Receptor Assay for rat Adrenergic Receptor, Alpha 2 (Adra2), Non-selective Binding (AID 2283299)
Procedure, shortened: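 Rat cortical membranes, radioligand competitive displacement read by filter-based scintillation counting 1.25 hours after dosing. Primary screen in duplicate at 25 uM; actives followed up in concentration series.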

[16] = biological target: guinea pig Bradykinin Receptor B2 (BK2), BDKRB2 (gene 100135486) (UniProt O70526); test: NVS_GPCR_gBK2: NovaScreen (NVS) G Protein-Coupled Receptor Assay for guinea pig Bradykinin Receptor B2 (BK2) (AID 2283292)
Procedure, shortened: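 Radioligand displacement on guinea pig ileum membranes for 1 h, read by filter-based scintillation counting; loss of signal relative to DMSO. Compounds were screened in duplicate at 25 uM, and those passing the threshold were retested in concentration-response up to 50 uM.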

human Purinergic Receptor P2Y, P2RY1 (gene 5028), sequence (P47900 whole entry, looked up): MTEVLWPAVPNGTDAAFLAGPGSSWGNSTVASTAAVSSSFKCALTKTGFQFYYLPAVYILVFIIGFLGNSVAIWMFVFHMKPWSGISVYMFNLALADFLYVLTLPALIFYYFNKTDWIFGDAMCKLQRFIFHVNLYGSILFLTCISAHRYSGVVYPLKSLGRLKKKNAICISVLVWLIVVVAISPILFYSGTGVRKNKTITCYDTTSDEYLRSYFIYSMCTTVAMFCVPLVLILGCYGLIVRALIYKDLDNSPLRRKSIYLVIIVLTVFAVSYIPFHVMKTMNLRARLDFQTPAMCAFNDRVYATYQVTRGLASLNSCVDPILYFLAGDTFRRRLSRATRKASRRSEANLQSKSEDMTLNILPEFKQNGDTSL
human Opioid Receptor Delta 1 (Opiate D1), OPRD1 (gene 4985), sequence (P41143 whole entry, looked up): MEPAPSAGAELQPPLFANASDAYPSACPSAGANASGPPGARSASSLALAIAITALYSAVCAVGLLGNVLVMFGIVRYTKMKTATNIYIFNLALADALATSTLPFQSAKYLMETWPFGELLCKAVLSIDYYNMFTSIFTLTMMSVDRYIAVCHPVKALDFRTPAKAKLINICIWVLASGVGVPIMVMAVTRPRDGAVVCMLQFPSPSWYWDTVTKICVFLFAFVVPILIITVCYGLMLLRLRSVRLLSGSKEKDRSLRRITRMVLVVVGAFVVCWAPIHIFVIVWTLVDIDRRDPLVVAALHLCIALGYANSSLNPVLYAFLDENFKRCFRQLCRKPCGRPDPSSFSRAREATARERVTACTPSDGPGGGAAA
human Thromboxane A2 Receptor (TXA2), TBXA2R (gene 6915), sequence (P21731 whole entry, looked up): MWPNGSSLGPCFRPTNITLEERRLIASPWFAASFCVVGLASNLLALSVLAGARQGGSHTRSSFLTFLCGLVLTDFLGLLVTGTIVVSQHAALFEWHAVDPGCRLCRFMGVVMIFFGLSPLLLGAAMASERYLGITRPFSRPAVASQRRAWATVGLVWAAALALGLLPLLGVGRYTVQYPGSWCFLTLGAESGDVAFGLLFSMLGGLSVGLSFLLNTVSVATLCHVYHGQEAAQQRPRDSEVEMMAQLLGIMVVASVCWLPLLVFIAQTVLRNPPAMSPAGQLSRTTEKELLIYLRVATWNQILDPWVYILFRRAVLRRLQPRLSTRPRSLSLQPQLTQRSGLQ
guinea pig Serotonin, 5-Hydroxytryptamine Receptor 4 (5HT4), HTR4 (gene 100135548), sequence (O70528 whole entry, looked up): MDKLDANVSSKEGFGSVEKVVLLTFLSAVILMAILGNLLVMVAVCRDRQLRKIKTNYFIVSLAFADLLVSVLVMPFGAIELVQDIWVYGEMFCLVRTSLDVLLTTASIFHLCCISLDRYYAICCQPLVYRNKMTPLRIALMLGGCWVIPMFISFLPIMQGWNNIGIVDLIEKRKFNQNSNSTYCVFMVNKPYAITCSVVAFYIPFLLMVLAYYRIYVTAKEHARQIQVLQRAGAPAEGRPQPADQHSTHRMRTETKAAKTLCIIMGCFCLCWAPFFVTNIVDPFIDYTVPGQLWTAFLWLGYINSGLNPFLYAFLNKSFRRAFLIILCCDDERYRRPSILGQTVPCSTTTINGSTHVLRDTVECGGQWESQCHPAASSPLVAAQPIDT
human Opioid Receptor Mu (Opiate Mu), OPRM1 (gene 4988), sequence (P35372 whole entry, looked up): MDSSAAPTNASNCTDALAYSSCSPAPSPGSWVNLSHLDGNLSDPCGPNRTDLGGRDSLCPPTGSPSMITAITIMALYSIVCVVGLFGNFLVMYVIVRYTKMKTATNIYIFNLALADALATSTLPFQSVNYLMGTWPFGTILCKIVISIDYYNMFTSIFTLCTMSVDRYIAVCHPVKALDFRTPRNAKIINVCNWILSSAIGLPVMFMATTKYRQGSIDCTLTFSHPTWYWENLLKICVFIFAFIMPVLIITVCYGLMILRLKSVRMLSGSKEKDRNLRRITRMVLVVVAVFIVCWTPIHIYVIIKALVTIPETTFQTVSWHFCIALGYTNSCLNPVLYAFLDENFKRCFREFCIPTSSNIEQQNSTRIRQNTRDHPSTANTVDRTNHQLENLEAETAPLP
rat Adrenergic, Alpha 1, Non-selective Receptor (Adra1), Adra1a (gene 29412), sequence (P43140 whole entry, looked up): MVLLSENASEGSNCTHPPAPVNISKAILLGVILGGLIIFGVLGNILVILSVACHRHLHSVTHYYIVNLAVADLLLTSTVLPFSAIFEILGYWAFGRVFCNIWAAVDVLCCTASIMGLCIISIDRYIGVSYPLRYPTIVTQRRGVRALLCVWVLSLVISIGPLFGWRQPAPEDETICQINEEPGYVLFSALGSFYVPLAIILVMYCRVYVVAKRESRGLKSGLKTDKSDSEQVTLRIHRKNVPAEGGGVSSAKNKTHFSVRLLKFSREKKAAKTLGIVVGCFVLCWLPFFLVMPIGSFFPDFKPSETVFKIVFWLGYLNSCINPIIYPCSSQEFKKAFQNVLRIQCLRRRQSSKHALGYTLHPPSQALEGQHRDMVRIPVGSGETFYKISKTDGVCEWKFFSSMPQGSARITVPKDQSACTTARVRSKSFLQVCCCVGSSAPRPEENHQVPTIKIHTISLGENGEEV
rat Serotonin, 5-Hydroxytryptamine Receptor (5HT), Non-Selective Binding, Htr1a (gene 24473), sequence (P19327 whole entry, looked up): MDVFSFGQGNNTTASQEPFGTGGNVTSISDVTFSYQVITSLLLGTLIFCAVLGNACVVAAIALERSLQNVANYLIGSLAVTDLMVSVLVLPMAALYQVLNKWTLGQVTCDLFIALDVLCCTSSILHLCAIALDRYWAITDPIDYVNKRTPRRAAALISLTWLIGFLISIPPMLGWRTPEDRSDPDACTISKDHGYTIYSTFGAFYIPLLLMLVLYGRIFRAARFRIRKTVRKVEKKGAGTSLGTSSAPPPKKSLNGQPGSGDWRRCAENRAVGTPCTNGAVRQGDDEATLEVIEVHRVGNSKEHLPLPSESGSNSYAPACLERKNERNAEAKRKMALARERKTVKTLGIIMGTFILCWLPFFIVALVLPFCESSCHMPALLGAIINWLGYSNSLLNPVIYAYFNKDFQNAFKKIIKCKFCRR
rat Gamma-Aminobutyric Acid Type B Receptor (GABBR), Gabbr1 (gene 81657), sequence (Q9Z0U4 whole entry, looked up): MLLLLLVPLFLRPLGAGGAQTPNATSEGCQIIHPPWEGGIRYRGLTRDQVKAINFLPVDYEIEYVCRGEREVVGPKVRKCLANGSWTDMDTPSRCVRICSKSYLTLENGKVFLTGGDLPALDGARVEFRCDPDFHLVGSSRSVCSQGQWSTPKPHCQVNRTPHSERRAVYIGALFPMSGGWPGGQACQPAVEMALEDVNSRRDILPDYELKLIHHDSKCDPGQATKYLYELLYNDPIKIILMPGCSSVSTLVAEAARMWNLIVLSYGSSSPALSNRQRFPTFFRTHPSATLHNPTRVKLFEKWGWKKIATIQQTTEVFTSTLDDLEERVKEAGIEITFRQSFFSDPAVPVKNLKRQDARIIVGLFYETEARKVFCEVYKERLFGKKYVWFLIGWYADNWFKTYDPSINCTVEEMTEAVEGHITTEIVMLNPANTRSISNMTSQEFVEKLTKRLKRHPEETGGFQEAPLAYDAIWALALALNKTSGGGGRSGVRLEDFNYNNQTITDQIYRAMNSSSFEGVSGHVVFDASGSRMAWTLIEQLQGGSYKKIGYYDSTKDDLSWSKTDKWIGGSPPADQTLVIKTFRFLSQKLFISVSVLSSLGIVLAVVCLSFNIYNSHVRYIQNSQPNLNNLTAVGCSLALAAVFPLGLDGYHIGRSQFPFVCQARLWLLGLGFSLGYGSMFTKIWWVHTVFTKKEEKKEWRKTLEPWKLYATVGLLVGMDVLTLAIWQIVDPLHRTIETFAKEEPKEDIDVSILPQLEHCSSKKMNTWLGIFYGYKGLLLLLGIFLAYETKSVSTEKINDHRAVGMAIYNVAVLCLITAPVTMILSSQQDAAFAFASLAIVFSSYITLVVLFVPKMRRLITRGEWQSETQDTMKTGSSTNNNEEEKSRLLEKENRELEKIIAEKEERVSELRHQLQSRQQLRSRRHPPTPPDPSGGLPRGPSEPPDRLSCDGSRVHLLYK
rat Adrenergic Receptor, Beta (Adrb), Non-selective Binding, Adrb1 (gene 24925), sequence (P18090 whole entry, looked up): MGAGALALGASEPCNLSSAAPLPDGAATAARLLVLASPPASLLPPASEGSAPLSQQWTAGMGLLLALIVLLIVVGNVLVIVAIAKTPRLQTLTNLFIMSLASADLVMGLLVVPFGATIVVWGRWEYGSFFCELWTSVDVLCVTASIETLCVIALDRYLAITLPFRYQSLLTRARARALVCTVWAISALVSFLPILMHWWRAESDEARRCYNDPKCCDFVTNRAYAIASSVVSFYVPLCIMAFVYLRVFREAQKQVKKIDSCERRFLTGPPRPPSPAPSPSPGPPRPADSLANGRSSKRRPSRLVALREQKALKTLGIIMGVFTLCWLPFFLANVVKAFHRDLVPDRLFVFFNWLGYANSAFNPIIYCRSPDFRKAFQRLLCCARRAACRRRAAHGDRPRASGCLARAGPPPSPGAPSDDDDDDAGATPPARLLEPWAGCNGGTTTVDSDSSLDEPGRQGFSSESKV
mouse Cholecystokinin, CCK1 Receptor (CCKA), Cckar (gene 12425), sequence (O08786 whole entry, looked up): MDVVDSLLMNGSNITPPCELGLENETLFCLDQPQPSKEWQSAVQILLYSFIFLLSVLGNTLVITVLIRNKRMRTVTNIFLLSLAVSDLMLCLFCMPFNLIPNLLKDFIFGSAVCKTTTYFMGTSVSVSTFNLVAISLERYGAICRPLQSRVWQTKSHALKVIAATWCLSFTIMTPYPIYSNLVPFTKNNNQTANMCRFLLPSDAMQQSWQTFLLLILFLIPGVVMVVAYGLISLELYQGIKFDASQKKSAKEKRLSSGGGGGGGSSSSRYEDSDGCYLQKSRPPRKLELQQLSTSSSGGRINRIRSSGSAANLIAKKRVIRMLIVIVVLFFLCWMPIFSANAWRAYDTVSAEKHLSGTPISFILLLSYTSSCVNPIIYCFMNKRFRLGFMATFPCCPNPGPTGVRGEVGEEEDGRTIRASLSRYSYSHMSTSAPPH

Q: `N#C[C@@H]1CC(F)(F)CN1C(=O)CNC1CC2CCC(C1)N2c1ncccn1` (some centres not stated) was tested. Which outcome [1] did it give?
A: Its outcome is “inactive”.

Q: How did the outcome [2] turn out when `O=c1c(-c2ccc(O)cc2)coc2cc(O)ccc12` was run?
A: Its outcome is “inactive”.

Q: For `C#C[C@]1(O)CC[C@H]2[C@@H]3CCC4=CC(=O)CC[C@@H]4[C@H]3CC[C@@]21C`, which outcome [3] is on record?
A: Its outcome is “inactive”.

Q: How did the outcome [4] turn out when `NC(=O)N1C(=O)C(C(=O)c2cc(Cl)cs2)c2cc(F)c(Cl)cc21` (configuration not stated) was run?
A: Its outcome is “inactive”.

Q: And the outcome [3]?
A: Its outcome is “inactive”.

Q: What about the AC50 [5] of the same compound?
A: The AC50 was 0.961 µM (active).

Q: And the outcome [6]?
A: The outcome was “inactive”.

Q: And the outcome [7]?
A: The outcome was “inactive”.

Q: What about the outcome [8] of the same compound?
A: The outcome was “inactive”.

Q: And the outcome [9]?
A: Its outcome is “inactive”.

Q: Which results are given for `CC[C@H](c1ccc(O)cc1)[C@@H](CC)c1ccc(O)cc1`?
A: AC50 [4]: 8.04 µM (active); AC50 [8]: 1.1 µM (active)

Q: How did the AC50 [8] turn out when `CC#C[C@]1(O)CC[C@H]2[C@@H]3CCC4=CC(=O)CCC4=C3[C@@H](c3ccc(N(C)C)cc3)C[C@@]21C` was run?
A: The AC50 was 0.908 µM (active).

Q: For `CCN(CC)CCNc1ccc(CNC=O)c2sc3ccc(OC)cc3c(=O)c12`, which outcome [4] is on record?
A: The outcome was “inactive”.

Q: What about the AC50 [7] of the same compound?
A: Its AC50 is 13.5 µM (active).

Q: What about the AC50 [10] of the same compound?
A: The AC50 was 20.1 µM (active).

Q: What about the AC50 [8] of the same compound?
A: The AC50 was 9.79 µM (active).

Q: And the AC50 [11]?
A: The AC50 was 7.23 µM (active).

Q: What about the AC50 [12] of the same compound?
A: The AC50 was 40.2 µM (active).

Q: And the AC50 [13]?
A: Its AC50 is 18.9 µM (active).

Q: What about the AC50 [14] of the same compound?
A: The AC50 was 19.4 µM (active).

Q: And the AC50 [15]?
A: The AC50 was 13.6 µM (active).

Q: Which results are given for `Oc1cc2ccccc2c2ccccc12`?
A: AC50 [7]: 0.848 µM (active); outcome [11]: inactive

Q: How did the AC50 [5] turn out when `CCCCC(CC)COC(=O)CCCCC(=O)OCc1ccccc1` (configuration not stated) was run?
A: The AC50 was 12.7 µM (active).

Q: With `Cc1cc(CCN2CCN(c3nsc4ccccc34)CC2)cc2c1NC(=O)CC2(C)C` as the compound, how does the AC50 [7] read?
A: Its AC50 is 0.00247 µM (active).

Q: What about the AC50 [11] of the same compound?
A: The AC50 was 15.2 µM (active).

Q: What about the outcome [9] of the same compound?
A: The outcome was “inactive”.

Q: With `CC(=O)NC1(c2cccc(F)c2)CCN(CC[C@@]2(c3ccc(Cl)c(Cl)c3)CN(c3ccccc3)C(=O)CO2)CC1` as the compound, how does the outcome [4] read?
A: Its outcome is “inactive”.

Q: And the AC50 [7]?
A: The AC50 was 3.53 µM (active).

Q: And the AC50 [10]?
A: Its AC50 is 11.8 µM (active).

Q: And the AC50 [8]?
A: Its AC50 is 10.3 µM (active).

Q: What about the AC50 [12] of the same compound?
A: Its AC50 is 2.9 µM (active).

Q: And the AC50 [13]?
A: Its AC50 is 34.8 µM (active).

Q: `CCCCCCCCC(=O)O` was tested. Which AC50 [1] did it give?
A: The AC50 was 5.76 µM (active).

Q: What about the outcome [10] of the same compound?
A: The outcome was “inactive”.

Q: What about the outcome [16] of the same compound?
A: Its outcome is “inactive”.

Q: `O=C(O)Cc1cc(I)c(Oc2cc(I)c(O)c(I)c2)c(I)c1` was tested. Which outcome [6] did it give?
A: The outcome was “inactive”.

Q: And the outcome [10]?
A: Its outcome is “inactive”.

Q: And the AC50 [8]?
A: The AC50 was 14.3 µM (active).

Q: With `Nc1cccc2c(N)cccc12` as the compound, how does the outcome [5] read?
A: The outcome was “inactive”.

Q: What about the outcome [11] of the same compound?
A: Its outcome is “inactive”.

Q: And the AC50 [15]?
A: The AC50 was 16.8 µM (active).

Q: How did the outcome [8] turn out when `CC(C)CCCCCCOC(=O)CCCCC(=O)OCCCCCCC(C)C` was run?
A: The outcome was “inactive”.

Q: And the outcome [2]?
A: The outcome was “inactive”.

Q: What does the source list for `CCCCCCCCCCCCc1ccccc1S(=O)(=O)O`?
A: AC50 [4]: 7.58 µM (active); AC50 [3]: 12.3 µM (active); AC50 [5]: 12.1 µM (active); AC50 [10]: 38.7 µM (active); AC50 [8]: 15.1 µM (active); AC50 [14]: 30.9 µM (active)

Q: For `CCc1nn(C2CCCCC2)c2cc(C3(C#N)CCC(C(=O)O)CC3)ccc12` (configuration not stated), which outcome [4] is on record?
A: The outcome was “inactive”.
